Inconclusive results are not listed. Some compounds were tested as several samples or in several runs, with calls that do not always agree. Active and inactive are the calls of the source. How the source made its calls, unless noted: active means hit-call score of the fitted dose curve at least 0.9, where 1 is the maximum; inactive means score below 0.9.
read-out: Monokine induced gamma interferon (MIG), CXCL9 (gene 4283); experiment: BSK_3C_MIG: BioMAP Diversity Plus: 3C Assay for Monokine induced gamma interferon (MIG) Biomarker Activity (AID 2283021); settings: primary human endothelial cells (HUVEC); actives raise or lower the signal;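 on AC50: MIG protein level measured by immunoassay in the treated endothelial cultures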
Outline: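 Primary human umbilical vein endothelial cells in the 3C system were exposed to chemical for 24 h, after which MIG was quantified by ELISA. Activity was fitted bidirectionally against DMSO as negative control and baseline.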

| Compound | outcome | AC50 |
| --- | --- | --- |
| CS(=O)(=O)c1ccc([C@@H](C[C@H]2CCC(=O)C2)C(=O)Nc2cnccn2)cc1Cl | inactive |  |
| O=C(O)CN(CC(=O)O)CC(=O)O | inactive |  |
| CC1(C)C(=O)NC(=O)N1CO | inactive |  |
| CC(C)c1cccc(C(C)C)c1NC(=O)NS(=O)(=O)c1cc(C(C)(C)O)co1 | inactive |  |
| CCCC(=O)O | inactive |  |
| C=CCCCCCCCCCCCC | inactive |  |
| CCCCC(CC)COP(=O)(OCC(CC)CCCC)OCC(CC)CCCC (stereo not drawn) | inactive |  |
| NC1CCCCC1 | inactive |  |
| CC(=O)CC(c1ccccc1)c1c(O)c2ccccc2oc1=O (stereo not drawn) | inactive |  |
| C=CCc1ccc(OC)c(OC)c1 | inactive |  |
| CC(C)OC(=O)C(C)(C)Oc1ccc(C(=O)c2ccc(Cl)cc2)cc1 | inactive |  |
| CCCCCCCCCC[N+](C)(C)[O-] | inactive |  |
| CCCCCCCC(=O)OC | inactive |  |
| Oc1ccc(O)cc1 | inactive |  |
| CSc1ccc(Oc2ccc(S(N)(=O)=O)cc2CN(C)C)cc1C | inactive |  |
| CCc1cc(C2=C(C(=O)O)N(c3ccccc3C(F)(F)F)S(=O)(=O)c3ccccc32)cc2c1OCO2 | inactive |  |
| NCCOCCOCCN | inactive |  |
| S=c1[nH]c2ccccc2s1 | inactive |  |
| O=C(N[C@@H](c1ccccc1)[C@@H]1CCCCN1)c1cccc(C(F)(F)F)c1Cl | inactive |  |
| O=C1CCCCC1 | inactive |  |
| Cc1ccc(C(C)(C)C)c(O)c1 | inactive |  |
| CCN(CC)CCOc1ccc(C(=C(Cl)c2ccccc2)c2ccccc2)cc1 |  | 15.1 µM (active) |
| CC(=O)[C@@]1(O)CC[C@H]2[C@@H]3CCC4=CC(=O)CC[C@]4(C)[C@H]3CC[C@@]21C | inactive |  |
| CCCCC(CC)CO (stereo not drawn) | inactive |  |
| CC(=O)O[C@]1(C(C)=O)CC[C@H]2[C@@H]3C=C(Cl)C4=CC(=O)[C@@H]5C[C@@H]5[C@]4(C)[C@H]3CC[C@@]21C | inactive |  |
| COc1ccc(OC(F)(F)F)cc1CN[C@H]1CCCN[C@H]1c1ccccc1 | inactive |  |
| CC(COCC(C)OC(=O)c1ccccc1)OC(=O)c1ccccc1 (stereo not drawn) | inactive |  |
| Cc1occc(=O)c1O | inactive |  |
| O=C(O)c1[nH]n(-c2ccc(S(=O)(=O)O)cc2)c(=O)c1N=Nc1ccc(S(=O)(=O)O)cc1 | inactive |  |

biological target: human Vitamin D Receptor (VDR), VDR (gene 7421) (UniProt P11473); experiment: ATG_VDR_TRANS: Attagene TRANS-FACTORIAL HepG2 Assay for human Vitamin D Receptor (VDR) (AID 2283022; active means hit-call score of the fitted dose curve at least 0.9, where 1 is the maximum); settings: not given
Outline: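 Steps: transfect HepG2 with GAL4-UAS-driven reporter constructs; dose compounds 24 h; isolate RNA, reverse-transcribe, PCR-amplify with 6-FAM-labelled primer extension and HpaI digestion; quantify fragments by capillary electrophoresis relative to DMSO.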

human Vitamin D Receptor (VDR), VDR (gene 7421), sequence (P11473 whole entry, looked up, the tested form may be a part): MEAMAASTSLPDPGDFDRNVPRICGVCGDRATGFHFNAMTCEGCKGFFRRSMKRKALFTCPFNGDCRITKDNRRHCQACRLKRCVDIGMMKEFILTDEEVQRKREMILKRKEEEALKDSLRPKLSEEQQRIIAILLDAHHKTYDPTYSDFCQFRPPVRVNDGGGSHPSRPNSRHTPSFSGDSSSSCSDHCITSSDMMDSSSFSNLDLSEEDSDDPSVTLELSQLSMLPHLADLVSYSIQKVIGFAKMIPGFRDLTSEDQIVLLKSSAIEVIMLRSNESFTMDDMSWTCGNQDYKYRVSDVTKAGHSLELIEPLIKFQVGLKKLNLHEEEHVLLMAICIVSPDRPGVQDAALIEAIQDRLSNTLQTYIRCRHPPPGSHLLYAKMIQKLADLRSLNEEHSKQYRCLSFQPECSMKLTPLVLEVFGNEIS

| Compound | outcome | AC50 |
| --- | --- | --- |
| CS(=O)(=O)c1ccc([C@@H](C[C@H]2CCC(=O)C2)C(=O)Nc2cnccn2)cc1Cl | inactive |  |
| O=C(O)CN(CC(=O)O)CC(=O)O | inactive |  |
| CC1(C)C(=O)NC(=O)N1CO | inactive |  |
| CC(C)c1cccc(C(C)C)c1NC(=O)NS(=O)(=O)c1cc(C(C)(C)O)co1 | inactive |  |
| CCCC(=O)O | inactive |  |
| C=CCCCCCCCCCCCC | inactive |  |
| CCCCC(CC)COP(=O)(OCC(CC)CCCC)OCC(CC)CCCC (stereo not drawn) | inactive |  |
| NC1CCCCC1 | inactive |  |
| CC(=O)CC(c1ccccc1)c1c(O)c2ccccc2oc1=O (stereo not drawn) | inactive |  |
| C=CCc1ccc(OC)c(OC)c1 | inactive |  |
| CC(C)OC(=O)C(C)(C)Oc1ccc(C(=O)c2ccc(Cl)cc2)cc1 | inactive |  |
| CCCCCCCCCC[N+](C)(C)[O-] | inactive |  |
| CCCCCCCC(=O)OC | inactive |  |
| Oc1ccc(O)cc1 | inactive |  |
| CSc1ccc(Oc2ccc(S(N)(=O)=O)cc2CN(C)C)cc1C | inactive |  |
| CCc1cc(C2=C(C(=O)O)N(c3ccccc3C(F)(F)F)S(=O)(=O)c3ccccc32)cc2c1OCO2 | inactive |  |
| NCCOCCOCCN | inactive |  |
| S=c1[nH]c2ccccc2s1 | inactive |  |
| O=C(N[C@@H](c1ccccc1)[C@@H]1CCCCN1)c1cccc(C(F)(F)F)c1Cl | inactive |  |
| O=C1CCCCC1 | inactive |  |
| Cc1ccc(C(C)(C)C)c(O)c1 | inactive |  |
| CCN(CC)CCOc1ccc(C(=C(Cl)c2ccccc2)c2ccccc2)cc1 | inactive |  |
| CC(=O)[C@@]1(O)CC[C@H]2[C@@H]3CCC4=CC(=O)CC[C@]4(C)[C@H]3CC[C@@]21C | inactive |  |
| CCCCC(CC)CO (stereo not drawn) | inactive |  |
| CC(=O)O[C@]1(C(C)=O)CC[C@H]2[C@@H]3C=C(Cl)C4=CC(=O)[C@@H]5C[C@@H]5[C@]4(C)[C@H]3CC[C@@]21C | inactive | 148 µM (active) |
| COc1ccc(OC(F)(F)F)cc1CN[C@H]1CCCN[C@H]1c1ccccc1 | inactive |  |
| CC(COCC(C)OC(=O)c1ccccc1)OC(=O)c1ccccc1 (stereo not drawn) | inactive |  |
| Cc1occc(=O)c1O | inactive |  |
| O=C(O)c1[nH]n(-c2ccc(S(=O)(=O)O)cc2)c(=O)c1N=Nc1ccc(S(=O)(=O)O)cc1 | inactive |  |

read-out: not listed separately; experiment: BSK_3C_SRB: Viability Assessment in the BioMAP Diversity Plus: 3C Assay (AID 2283023); settings: primary human endothelial cells (HUVEC);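 further: cells read 24 h after compound dosing; fitted both ways against DMSO so a hit may be signal rise or drop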
Outline: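 Absorbance at 560 nm of sulforhodamine B-stained (0.1%) total protein served as a cytotoxicity readout in human umbilical vein endothelial cells, 24 h after chemical treatment. Signal was fitted bidirectionally relative to DMSO.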

| Compound | outcome | AC50 |
| --- | --- | --- |
| CS(=O)(=O)c1ccc([C@@H](C[C@H]2CCC(=O)C2)C(=O)Nc2cnccn2)cc1Cl | inactive |  |
| O=C(O)CN(CC(=O)O)CC(=O)O | inactive |  |
| CC(C)c1cccc(C(C)C)c1NC(=O)NS(=O)(=O)c1cc(C(C)(C)O)co1 | inactive |  |
| CCCC(=O)O | inactive |  |
| C=CCCCCCCCCCCCC | inactive |  |
| CCCCC(CC)COP(=O)(OCC(CC)CCCC)OCC(CC)CCCC (stereo not drawn) |  | 20 µM (active) |
| NC1CCCCC1 | inactive |  |
| CC(=O)CC(c1ccccc1)c1c(O)c2ccccc2oc1=O (stereo not drawn) | inactive |  |
| C=CCc1ccc(OC)c(OC)c1 | inactive |  |
| CC(C)OC(=O)C(C)(C)Oc1ccc(C(=O)c2ccc(Cl)cc2)cc1 |  | 14.8 µM (active) |
| CCCCCCCC(=O)OC | inactive |  |
| Oc1ccc(O)cc1 | inactive |  |
| CCc1cc(C2=C(C(=O)O)N(c3ccccc3C(F)(F)F)S(=O)(=O)c3ccccc32)cc2c1OCO2 | inactive |  |
| NCCOCCOCCN | inactive |  |
| S=c1[nH]c2ccccc2s1 | inactive |  |
| O=C(N[C@@H](c1ccccc1)[C@@H]1CCCCN1)c1cccc(C(F)(F)F)c1Cl |  | 20 µM (active) |
| O=C1CCCCC1 | inactive |  |
| Cc1ccc(C(C)(C)C)c(O)c1 | inactive |  |
| CCN(CC)CCOc1ccc(C(=C(Cl)c2ccccc2)c2ccccc2)cc1 |  | 11.7 µM (active) |
| CC(=O)[C@@]1(O)CC[C@H]2[C@@H]3CCC4=CC(=O)CC[C@]4(C)[C@H]3CC[C@@]21C | inactive |  |
| CCCCC(CC)CO (stereo not drawn) | inactive |  |
| CC(=O)O[C@]1(C(C)=O)CC[C@H]2[C@@H]3C=C(Cl)C4=CC(=O)[C@@H]5C[C@@H]5[C@]4(C)[C@H]3CC[C@@]21C |  | 29.8 µM (active) |
| COc1ccc(OC(F)(F)F)cc1CN[C@H]1CCCN[C@H]1c1ccccc1 |  | 15 µM (active) |
| Cc1occc(=O)c1O | inactive |  |
